Test results taken from PubChem BioAssay (EPA / NIEHS).
Inconclusive results are not listed. More than one record can exist for a structure, and the calls need not agree. Active and inactive are the calls of the source. The calls were made as follows, unless noted: active = hit-call score of the fitted dose curve at least 0.9, where 1 is the maximum; inconclusive = response in the unintended direction; inactive = score below 0.9.

Columns and labels:
[1] = target: X-box-binding protein 1 (Homo sapiens) (UniProt P17861); assay: ATG_Xbp1_CIS: Attagene CIS-FACTORIAL HepG2 Assay for human X-box Binding Protein 1 (XBP1) (AID 2282972; active = hit-call score of the fitted dose curve at least 0.9, where 1 is the maximum; inactive = score below 0.9); settings: HepG2 XBP1 cis-element reporter, Attagene multiplex; actives raise or lower the signal
Sequence of X-box-binding protein 1 (Homo sapiens) (P17861 whole entry, looked up): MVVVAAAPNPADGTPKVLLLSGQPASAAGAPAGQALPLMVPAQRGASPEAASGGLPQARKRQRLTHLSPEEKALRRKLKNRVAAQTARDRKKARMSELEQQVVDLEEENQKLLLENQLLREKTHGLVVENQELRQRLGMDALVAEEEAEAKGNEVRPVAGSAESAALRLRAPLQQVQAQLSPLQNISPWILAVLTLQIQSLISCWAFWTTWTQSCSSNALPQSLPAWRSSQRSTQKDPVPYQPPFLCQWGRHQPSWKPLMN
Outline: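 After a 24-hour chemical exposure of HepG2 cells carrying cis-regulated reporters, reporter mRNA levels are assessed. Quantification uses RT-PCR, 6-FAM labelling and capillary electrophoresis. Gain- or loss-of-signal is fitted against DMSO.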

[2] = ATG_M_19_TRANS: Attagene TRANS-FACTORIAL HepG2 Assay for M19 Transcription Factor (Internal Marker) (AID 2282974); settings: HepG2 Attagene TRANS-FACTORIAL M19 internal marker reporter
Outline: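 Transfected HepG2 (GAL4-UAS MRTUs), 24 h compound, TriZol RNA, DNase-treated RT, reporter PCR, FAM label, HpaI digest, CE fluorescence; gain vs DMSO.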

[3] = ATG_GAL4_TRANS: Attagene TRANS-FACTORIAL HepG2 Assay for GAL4 (Internal Marker) (AID 2282976); settings: HepG2 Attagene TRANS GAL4 internal marker reporter
Outline: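 Fluorescence from capillary electrophoresis of labelled RT-PCR products quantifies reporter mRNA induction after 24 h dosing of HepG2 cells carrying transfected GAL4-UAS reporter transcription units. Vehicle DMSO serves as baseline.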

[4] = target: Glucocorticoid receptor (Homo sapiens) (UniProt P04150); assay: ATG_GR_TRANS: Attagene TRANS-FACTORIAL HepG2 Assay for human Glucocorticoid Receptor (GR) (AID 2282978); settings: HepG2 Attagene TRANS GR reporter, mRNA transcription;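 also: activators score as hits since higher reporter transcript over DMSO is fitted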
Sequence of Glucocorticoid receptor (Homo sapiens) (P04150 whole entry, looked up): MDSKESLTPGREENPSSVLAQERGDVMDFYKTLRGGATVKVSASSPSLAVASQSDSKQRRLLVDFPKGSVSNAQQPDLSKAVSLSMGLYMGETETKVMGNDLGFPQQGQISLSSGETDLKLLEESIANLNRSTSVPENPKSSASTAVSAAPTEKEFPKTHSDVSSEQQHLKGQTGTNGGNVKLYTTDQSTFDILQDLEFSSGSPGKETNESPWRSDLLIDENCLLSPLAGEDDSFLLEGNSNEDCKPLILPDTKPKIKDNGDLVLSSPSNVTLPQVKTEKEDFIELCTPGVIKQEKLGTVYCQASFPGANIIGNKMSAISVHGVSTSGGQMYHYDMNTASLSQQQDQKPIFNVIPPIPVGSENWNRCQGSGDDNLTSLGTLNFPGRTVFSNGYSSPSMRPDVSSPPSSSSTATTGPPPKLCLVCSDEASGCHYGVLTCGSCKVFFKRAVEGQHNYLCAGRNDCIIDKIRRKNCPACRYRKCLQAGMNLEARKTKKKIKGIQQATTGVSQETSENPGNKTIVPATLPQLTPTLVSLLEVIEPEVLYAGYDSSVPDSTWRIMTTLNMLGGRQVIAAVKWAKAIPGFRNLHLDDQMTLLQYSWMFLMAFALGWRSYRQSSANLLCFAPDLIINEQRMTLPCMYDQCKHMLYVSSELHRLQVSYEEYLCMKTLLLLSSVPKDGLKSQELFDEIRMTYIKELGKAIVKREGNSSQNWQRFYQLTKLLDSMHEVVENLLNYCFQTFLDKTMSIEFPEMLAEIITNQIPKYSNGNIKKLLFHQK
Outline: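 After 24 h incubation with test chemical, transfected HepG2 cells were lysed for RNA; reporter cDNA was amplified, FAM-labelled, HpaI-digested and sized on a capillary analyser. Signal gain relative to DMSO was scored.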

[5] = target: Bile acid receptor (Homo sapiens) (UniProt Q96RI1); assay: ATG_FXR_TRANS: Attagene TRANS-FACTORIAL HepG2 Assay for Farnesoid X Receptor (FXR) (AID 2282979); settings: HepG2 Attagene TRANS FXR-GAL4 reporter transcription;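 also: hits raise reporter mRNA above DMSO so AC50 marks FXR activation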
Sequence of Bile acid receptor (Homo sapiens) (Q96RI1 whole entry, looked up, the tested form may be a part): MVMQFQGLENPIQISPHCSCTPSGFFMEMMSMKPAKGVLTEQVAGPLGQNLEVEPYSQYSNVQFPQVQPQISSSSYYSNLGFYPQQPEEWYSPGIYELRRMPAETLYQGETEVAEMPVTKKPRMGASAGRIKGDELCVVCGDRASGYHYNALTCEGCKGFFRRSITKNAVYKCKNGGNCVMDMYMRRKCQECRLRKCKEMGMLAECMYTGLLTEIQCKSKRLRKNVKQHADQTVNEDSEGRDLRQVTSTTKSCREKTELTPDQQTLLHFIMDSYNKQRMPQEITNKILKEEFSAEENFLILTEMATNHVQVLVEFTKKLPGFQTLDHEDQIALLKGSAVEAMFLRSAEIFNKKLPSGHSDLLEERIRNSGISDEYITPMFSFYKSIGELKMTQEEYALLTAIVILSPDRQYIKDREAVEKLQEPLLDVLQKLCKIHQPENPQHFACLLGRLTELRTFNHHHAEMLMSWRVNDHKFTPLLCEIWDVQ
Outline: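 Chimeric FXR-GAL4 activity in transiently transfected human HepG2 liver cells is scored as induction of reporter mRNA after 24 h of dosing. Detection uses RT-PCR with fluorescent labelling and capillary electrophoresis, with DMSO serving as baseline.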

[6] = target: Oxysterols receptor LXR-alpha (Homo sapiens) (UniProt Q13133); assay: ATG_LXRa_TRANS: Attagene TRANS-FACTORIAL HepG2 Assay for human Liver X Receptor alpha (LXRa) (AID 2282980); settings: HepG2 Attagene TRANS reporter, LXRa transactivation
Sequence of Oxysterols receptor LXR-alpha (Homo sapiens) (Q13133 whole entry, looked up): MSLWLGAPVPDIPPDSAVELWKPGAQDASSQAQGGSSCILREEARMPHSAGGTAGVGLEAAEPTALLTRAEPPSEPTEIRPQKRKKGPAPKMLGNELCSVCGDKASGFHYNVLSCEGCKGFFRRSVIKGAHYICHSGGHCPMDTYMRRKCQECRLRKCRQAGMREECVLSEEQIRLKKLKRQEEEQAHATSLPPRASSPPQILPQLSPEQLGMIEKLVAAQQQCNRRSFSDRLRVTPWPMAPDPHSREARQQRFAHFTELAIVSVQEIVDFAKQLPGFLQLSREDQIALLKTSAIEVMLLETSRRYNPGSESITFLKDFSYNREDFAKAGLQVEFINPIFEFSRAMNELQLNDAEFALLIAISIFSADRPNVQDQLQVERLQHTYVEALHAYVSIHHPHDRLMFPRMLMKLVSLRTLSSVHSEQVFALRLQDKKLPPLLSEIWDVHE
Outline: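 Transient HepG2 transfectants, 24 h dosing, RT-PCR/CE mRNA reporter quantitation; gain-of-signal vs DMSO.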

[7] = target: Oxysterols receptor LXR-beta (Homo sapiens) (UniProt P55055); assay: ATG_LXRb_TRANS: Attagene TRANS-FACTORIAL HepG2 Assay for human Liver X Receptor beta (LXRb) (AID 2282981); settings: HepG2 Attagene TRANS GAL4-LXRb reporter, mRNA
Sequence of Oxysterols receptor LXR-beta (Homo sapiens) (P55055 whole entry, looked up, the tested form may be a part): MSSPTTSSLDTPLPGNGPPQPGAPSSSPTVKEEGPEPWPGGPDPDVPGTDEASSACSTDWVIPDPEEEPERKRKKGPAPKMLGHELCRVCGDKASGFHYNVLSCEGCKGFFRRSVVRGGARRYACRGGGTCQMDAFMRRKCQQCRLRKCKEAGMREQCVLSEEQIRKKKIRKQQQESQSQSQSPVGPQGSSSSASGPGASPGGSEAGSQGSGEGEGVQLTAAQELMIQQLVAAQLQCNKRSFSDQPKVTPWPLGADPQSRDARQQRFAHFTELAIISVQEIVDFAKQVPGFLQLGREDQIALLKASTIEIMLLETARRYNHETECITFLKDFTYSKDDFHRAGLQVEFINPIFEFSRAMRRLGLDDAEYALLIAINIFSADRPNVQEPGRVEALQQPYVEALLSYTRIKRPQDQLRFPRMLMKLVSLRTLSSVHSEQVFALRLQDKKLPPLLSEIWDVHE
Outline: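 Cells: HepG2, transiently transfected with GAL4-UAS reporter units plus LXRb-Gal4 fusion. Treatment: 24 h. Detection: reporter mRNA by RT-PCR, 6-FAM labelling, HpaI digestion, capillary electrophoresis.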

[8] = target: Estrogen-related receptor gamma (Homo sapiens) (UniProt P62508); assay: ATG_ERRg_TRANS: Attagene TRANS-FACTORIAL HepG2 Assay for human Estrogen-Related Receptor gamma (ERRg) (AID 2282977); settings: HepG2 Attagene TRANS reporter, ERRg transactivation;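 also: hits increase reporter signal over DMSO so potencies reflect activators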
Sequence of Estrogen-related receptor gamma (Homo sapiens) (P62508 whole entry, looked up, the tested form may be a part): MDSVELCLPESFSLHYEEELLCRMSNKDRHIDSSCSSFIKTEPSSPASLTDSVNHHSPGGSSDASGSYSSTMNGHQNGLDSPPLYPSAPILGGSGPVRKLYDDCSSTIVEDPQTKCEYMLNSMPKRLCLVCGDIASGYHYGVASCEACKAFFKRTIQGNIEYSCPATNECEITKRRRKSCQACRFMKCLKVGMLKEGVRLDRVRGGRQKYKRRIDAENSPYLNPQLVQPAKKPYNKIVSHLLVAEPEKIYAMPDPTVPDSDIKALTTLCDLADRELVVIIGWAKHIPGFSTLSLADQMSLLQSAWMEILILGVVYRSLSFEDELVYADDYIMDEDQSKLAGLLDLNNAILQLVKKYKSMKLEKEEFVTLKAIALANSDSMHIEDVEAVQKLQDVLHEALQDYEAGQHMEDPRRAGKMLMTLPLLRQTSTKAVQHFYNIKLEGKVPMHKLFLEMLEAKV
Outline: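 HepG2 cells transiently transfected with multiplexed GAL4-UAS reporter units and chimeric NR-Gal4 constructs were exposed to test chemicals for 24 h. Reporter mRNA was measured by RT-PCR, 6-FAM primer extension, HpaI digestion and capillary electrophoresis; gain-of-signal versus DMSO.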

[9] = target: Hepatocyte nuclear factor 4-alpha (Homo sapiens) (UniProt P41235); assay: ATG_HNF4a_TRANS: Attagene TRANS-FACTORIAL HepG2 Assay for human Hepatocyte Nuclear Factor 4 alpha (HNF4a) (AID 2282982); settings: HepG2 HNF4a transactivation reporter, mRNA readout
Sequence of Hepatocyte nuclear factor 4-alpha (Homo sapiens) (P41235 whole entry, looked up): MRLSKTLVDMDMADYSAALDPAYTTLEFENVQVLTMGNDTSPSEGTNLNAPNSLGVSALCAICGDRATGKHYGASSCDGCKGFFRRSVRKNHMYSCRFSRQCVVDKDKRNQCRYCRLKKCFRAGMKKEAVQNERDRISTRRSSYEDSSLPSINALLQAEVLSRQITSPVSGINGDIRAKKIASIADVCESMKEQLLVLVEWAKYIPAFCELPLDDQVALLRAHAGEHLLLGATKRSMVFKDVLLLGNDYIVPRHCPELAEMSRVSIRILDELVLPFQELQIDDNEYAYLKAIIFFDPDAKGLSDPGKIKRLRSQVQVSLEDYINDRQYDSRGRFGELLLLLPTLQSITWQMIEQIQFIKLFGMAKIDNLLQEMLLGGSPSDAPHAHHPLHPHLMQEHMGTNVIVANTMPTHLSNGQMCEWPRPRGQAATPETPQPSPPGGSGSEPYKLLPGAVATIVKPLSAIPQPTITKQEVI
Outline: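 Transfected HepG2 reporter cells are dosed for 24 h; reporter RNA is reverse-transcribed, amplified, fluorescently labelled and HpaI-digested before CE sizing. Positive-direction fit against DMSO.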

SMILES: O=C(Cl)c1ccc(Cl)cc1
- outcome [1]: inactive
- outcome [2]: inactive
- outcome [3]: inactive
- outcome [4]: inactive
- outcome [5]: inactive
- outcome [6]: inactive
- outcome [7]: inactive

SMILES: CC(C)(c1ccc(OCC2CO2)cc1)c1ccc(OCC2CO2)cc1 (stereo not drawn)
- AC50 [1]: 24.4 µM (active)
- outcome [2]: inactive
- outcome [3]: inactive
- outcome [4]: inactive
- outcome [7]: inactive

SMILES: Oc1c(I)cc(I)cc1I
- AC50 [1]: 33.6 µM (active)
- outcome [2]: inactive
- outcome [3]: inactive
- outcome [8]: inactive
- outcome [4]: inactive
- AC50 [5]: 100 µM (active)
- outcome [9]: inactive

SMILES: COS(=O)(=O)c1ccc(C)cc1
- outcome [1]: inactive
- outcome [2]: inactive
- outcome [3]: inactive
- outcome [4]: inactive
- outcome [5]: inactive
- outcome [6]: inactive
- outcome [9]: inactive

SMILES: ClC1=C(Cl)[C@]2(Cl)[C@H]3[C@H]([C@H]4C=C[C@H]3C4)[C@@]1(Cl)C2(Cl)Cl
- outcome [1]: inactive
- outcome [2]: inactive
- outcome [4]: inactive

SMILES: CCOC(=O)Nc1cccc(OC(=O)Nc2ccccc2)c1
- outcome [1]: inactive
- outcome [2]: inactive
- outcome [3]: inactive
- outcome [6]: inactive
- outcome [7]: inactive
- outcome [9]: inactive

SMILES: CCCCP(CCCC)CCCC
- outcome [1]: inactive
- outcome [2]: inactive
- outcome [3]: inactive
- outcome [5]: inactive
- outcome [6]: inactive
- outcome [7]: inactive
- outcome [9]: inactive

SMILES: CC(=[OH+])/C=C(/C)[O-].CC(=[OH+])/C=C(/C)[O-].CC(=[OH+])/C=C(/C)[O-].[Al]
- outcome [1]: inactive
- outcome [2]: inactive
- outcome [3]: inactive
- outcome [7]: inactive
- outcome [9]: inactive

SMILES: CC(C)(C)CC(C)(C)c1ccc(O)cc1
- outcome [1]: inactive
- outcome [2]: inactive
- outcome [4]: inactive
- outcome [5]: inactive
- outcome [6]: inactive
- outcome [9]: inactive

SMILES: CNC
- outcome [1]: inactive
- outcome [2]: inactive
- outcome [3]: inactive
- outcome [4]: inactive
- outcome [7]: inactive

SMILES: CC(C)C1CCC(Cc2ccc(Cl)cc2)C1(O)Cn1cncn1 (stereo not drawn)
- outcome [1]: inactive
- outcome [2]: inactive
- outcome [8]: inactive
- outcome [4]: inactive
- outcome [5]: inactive
- outcome [6]: inactive
- outcome [7]: inactive

SMILES: Nc1ncc([N+](=O)[O-])s1
- outcome [1]: inactive
- outcome [2]: inactive
- outcome [8]: inactive
- outcome [4]: inactive
- outcome [7]: inactive

SMILES: Cn1sc(Cl)cc1=O
- outcome [1]: inactive

SMILES: CCCCCCCCSC(=O)Oc1cc(Cl)nnc1-c1ccccc1
- outcome [1]: inactive
- outcome [2]: inactive

SMILES: CCOP(=S)(OCC)Oc1ccc(S(C)=O)cc1 (stereo not drawn)
- outcome [1]: inactive
- outcome [2]: inactive
- outcome [8]: inactive
- outcome [6]: inactive
- outcome [7]: inactive

SMILES: C[C@@H]1C[C@@H]([C@H](O)CC2CC(=O)NC(=O)C2)C(=O)[C@@H](C)C1
- AC50 [1]: 89.5 µM (active)
- outcome [1]: inactive
- outcome [8]: inactive
- outcome [5]: inactive
- outcome [6]: inactive
- outcome [7]: inactive
- outcome [9]: inactive

SMILES: O=C(Cc1ccccc1)c1ccccc1
- outcome [1]: inactive
- outcome [2]: inactive
- outcome [4]: inactive
- outcome [5]: inactive

SMILES: C=CC(=O)N(C)C
- outcome [1]: inactive
- outcome [2]: inactive
- outcome [8]: inactive
- outcome [6]: inactive
- outcome [7]: inactive

SMILES: CN(C)N=O
- outcome [1]: inactive
- outcome [2]: inactive
- outcome [3]: inactive
- outcome [4]: inactive
- outcome [5]: inactive
- outcome [7]: inactive
- outcome [9]: inactive

SMILES: C(=NC1CCCCC1)=NC1CCCCC1
- AC50 [1]: 1.97 µM (active)
- outcome [2]: inactive
- outcome [8]: inactive
- outcome [6]: inactive
- outcome [9]: inactive

SMILES: COc1ccc(OC)c(C=O)c1
- outcome [1]: inactive
- outcome [2]: inactive
- outcome [3]: inactive
- outcome [4]: inactive
- outcome [6]: inactive
- outcome [9]: inactive

SMILES: C=CC(=O)OCCCCCC(C)C
- outcome [1]: inactive
- outcome [2]: inactive
- outcome [3]: inactive
- outcome [5]: inactive
- outcome [9]: inactive

SMILES: CC(C)(OO)c1ccccc1
- outcome [1]: inactive
- outcome [2]: inactive
- outcome [3]: inactive
- outcome [4]: inactive
- outcome [5]: inactive

SMILES: O=P(O)(O)CN(CP(=O)(O)O)CP(=O)(O)O
- outcome [1]: inactive
- outcome [2]: inactive
- outcome [3]: inactive
- outcome [4]: inactive
- outcome [7]: inactive
- outcome [9]: inactive

SMILES: CCOP(=S)(OCC)Oc1nc(Cl)c(Cl)cc1Cl
- AC50 [1]: 100 µM (active)
- outcome [2]: inactive
- outcome [4]: inactive
- outcome [5]: inactive

SMILES: COP(=O)(OC)O/C(=C\Cl)c1cc(Cl)c(Cl)cc1Cl
- outcome [1]: inactive
- outcome [2]: inactive
- outcome [8]: inactive
- outcome [5]: inactive

SMILES: COC(=O)Cc1ccccc1
- outcome [1]: inactive
- outcome [2]: inactive
- outcome [4]: inactive
- outcome [6]: inactive

SMILES: Fc1ccc(C2(Cn3cncn3)OC2c2ccccc2Cl)cc1 (stereo not drawn)
- outcome [1]: inactive
- outcome [2]: inactive
- outcome [4]: inactive
- outcome [5]: inactive
- outcome [6]: inactive

SMILES: CC12CC1(C)C(=O)N(c1cc(Cl)cc(Cl)c1)C2=O (stereo not drawn)
- outcome [1]: inactive
- outcome [2]: inactive
- outcome [3]: inactive
- outcome [4]: inactive
- outcome [6]: inactive
- outcome [7]: inactive
- outcome [9]: inactive

SMILES: O=[N+]([O-])c1ccc2c3c(cccc13)CC2
- outcome [1]: inactive
- outcome [2]: inactive
- outcome [3]: inactive
- outcome [5]: inactive
- outcome [9]: inactive

SMILES: O=C(CCl)CCl
- AC50 [1]: 48.1 µM (active)

SMILES: CC(=O)OC(c1ccccc1)C(Cl)(Cl)Cl (stereo not drawn)
- outcome [1]: inactive
- outcome [2]: inactive
- outcome [4]: inactive
- outcome [5]: inactive
- outcome [7]: inactive

SMILES: C[C@@H](Oc1ccc(Cl)cc1Cl)C(=O)O
- outcome [1]: inactive
- outcome [2]: inactive
- outcome [4]: inactive
- outcome [9]: inactive

SMILES: CCc1ccccc1N
- outcome [1]: inactive
- outcome [2]: inactive
- outcome [6]: inactive
- outcome [7]: inactive
- outcome [9]: inactive

SMILES: O=C/C=C/c1ccccc1
- outcome [1]: inactive
- outcome [2]: inactive
- outcome [4]: inactive
- outcome [6]: inactive
- outcome [7]: inactive
- outcome [9]: inactive

SMILES: CN(CCCC(=O)c1cccnc1)N=O
- outcome [1]: inactive
- outcome [2]: inactive
- outcome [4]: inactive
- outcome [6]: inactive
- outcome [9]: inactive

SMILES: CC(C)CCCCCCOC(=O)c1ccccc1C(=O)OCCCCCCC(C)C
- outcome [1]: inactive
- outcome [2]: inactive
- outcome [6]: inactive
- outcome [9]: inactive

SMILES: O=S(=O)(c1ccc(Cl)cc1)c1ccc(Cl)cc1
- outcome [1]: inactive
- outcome [3]: inactive
- outcome [8]: inactive
- outcome [4]: inactive
- outcome [6]: inactive
- outcome [7]: inactive

SMILES: COC(=O)c1sccc1S(=O)(=O)NC(=O)Nc1nc(C)nc(OC)n1
- outcome [1]: inactive
- outcome [2]: inactive
- outcome [4]: inactive
- outcome [6]: inactive
- outcome [7]: inactive

SMILES: OCC(O)CCl (stereo not drawn)
- outcome [1]: inactive
- outcome [3]: inactive
- outcome [7]: inactive

SMILES: N#CN=C(N)N
- outcome [1]: inactive
- outcome [3]: inactive
- outcome [5]: inactive
- outcome [6]: inactive
- outcome [9]: inactive

SMILES: CC(=O)C(Cl)C(=O)N(C)C (stereo not drawn)
- outcome [1]: inactive
- outcome [2]: inactive
- outcome [4]: inactive
- outcome [6]: inactive
- outcome [7]: inactive
- outcome [9]: inactive
